Sampled rows, rich in hits. Any-hit rate of the full collection: about 8.7%.
VACV mCherry inh: qHTS for Stage-Specific Inhibitors of Vaccinia Orthopoxvirus: mCherry Reporter Primary qHTS. Vaccinia virus mCherry reporter infection, fluorescence. Potency, µM (titrated, usually from 36.5 µM), without a hit: at the top dose activity change, negative = inhibition, usual class: inhibitors. 310,000 tested, 0.63% active. AID 720579, 2013; calls by dose curve; tested in A549 cells; further: nearly all actives have a fitted effect of over 35% in size
Pf growth 48h: Primary qHTS for delayed death inhibitors of the malarial parasite plastid, 48 hour incubation; P. falciparum luciferase growth in erythrocytes, 48 h; 310,000 tested, 5.9% active; Potency, µM (series often up to 28.7 µM), without a hit: at the highest dose activity change, negative = inhibition, most hits filed as inhibitors
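Parasite viability was followed by luminescence of a genomically integrated firefly luciferase. Cultures held 0.1% parasitemia at 2% hematocrit (final), incubated under 5% CO2 at 37 C.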
Pf growth 96h: Primary qHTS for delayed death inhibitors of the malarial parasite plastid, 96 hour incubation. P. falciparum luciferase reporter growth, 96 h. Potency, µM (series often up to 28.7 µM), for inactives: at the top dose activity change, negative = inhibition, usual class: inhibitors. 320,000 tested, 6.9% active. AID 504834, 2011
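Two parasite generations (96 h, 37 C, 5% CO2) of compound exposure in infected erythrocytes (0.05% parasitemia, 2% hematocrit). Luciferase-reporter P. falciparum; decreased luminescence indicates inhibited growth, aimed at apicoplast-acting delayed death.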
VACV Venus inh: qHTS for Stage-Specific Inhibitors of Vaccinia Orthopoxvirus: Venus Reporter Primary qHTS; Vaccinia virus Venus reporter expression, fluorescence; 330,000 tested, 0.46% active; Potency, µM (doses to about 36.5 µM), without a hit: top-dose activity change, negative = inhibition, actives largely listed as inhibitors; calls by dose curve; tested in A549 cells; further: nearly all actives have a fitted effect of over 30% in size
AMA1 RON2 block: qHTS for Inhibitors of AMA1-RON; Towards Development of Antimalarial Drug Lead: Primary Screen. AlphaScreen AMA1-biotinylated RON2 peptide binding. Potency, µM (titrated, usually from 58.2 µM), for the others: top-dose activity change, negative = inhibition, actives largely listed as inhibitors. 360,000 tested, 0.2% active. AID 720542, 2013. Plasmodium falciparum AMA1 (3D7) - RON2 peptide interaction;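 further: 0% = vehicle wells and -100% = peptide control; nearly all actives have a fitted effect of over 45% in size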
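AMA1 (3D7) with his tag at 25 nM final met compounds first, then biotinylated RON2 peptide at 25 nM; detection used donor plus acceptor beads, 10 µg/mL apiece, read by AlphaScreen after 30 min at room temperature.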
* = called active by the depositor; i = inactive; u = inconclusive; x = no result given; [ ] = remark or other dose. Unless noted, the call rests on the fitted dose curve; in most records, active means well fitted curve in the direction sought with a large enough effect; inconclusive means small, poorly fitted or top-dose-only effect, or another doubt; inactive means no such curve, though single readings can be large; an effect the other way counts as inactive or inconclusive. Unless noted, on the % scale 0 is the no-effect control and ±100 the full control effect; potency means the concentration at half of the fitted maximal effect.

SMILES	VACV mCherry inh	Pf growth 48h	Pf growth 96h	VACV Venus inh	AMA1 RON2 block
CCc1ccc(NC(=O)CSc2nc3ccccc3c(=O)n2CCCC(=O)NCCCN2CCOCC2)cc1	-20%	7.4µM*	u	-18%	-12%
COC(=O)c1cc(-c2cccs2)nn1-c1ccccc1	i	u	-136%	-7%	-2%
CCCCN(C)C(=O)c1nc2ccccn2c1CN1CCN(c2ccccn2)CC1	i	0%	u	-10%	2%
CCN(C(=O)c1cnc(NC(C)C)cc1C(F)(F)F)c1ccc(Cl)cc1	-7%	u	12µM*	-20%	8%
CCOC(=O)c1[nH]c2c(c1-c1ccc(OC)cc1)C(=O)CC(c1ccc(OC)c(OC)c1)C2 (stereo unspecified)	-12%	u	8.3µM*	-15%	0%
Cc1ccc(C)c(N2CC(O)(c3cccs3)[N+]3=C2CCCC3)c1 (stereo unspecified)	-7%	10µM*	u	-9%	-8%
CC1CCN(S(=O)(=O)c2ccc3[nH]c(=O)cc(C(=O)O)c3c2)CC1	-11%	0%	2.9µM*	-1%	-12%
Cc1ccccc1NC(=S)N(Cc1ccccc1)Cc1cccnc1	-13%	u	-5%	-12%	-4%
O=C(CCN1C(=O)c2ccccc2S1(=O)=O)Nc1ccccc1	x	11%	35%	x	-3%
N=C1SC(c2ccccc2)C(=O)N1c1ncc(Cc2ccccc2)s1 (stereo unspecified)	-5%	u	u	-9%	48%[11.6 µM]
Cc1cc(N2CCN(c3ccc(F)cc3)CC2)n2nc(-c3ccc(Cl)cc3)nc2n1	-4%	x	x	3%	x
COc1ccc(CC(=O)Nc2cc3oc4ccccc4c3cc2OC)cc1	u	46%	10µM*	u	7%
CCOC(=O)c1[nH]c(C)c(CN(CCc2ccccc2)C(=O)CCC(=O)O)c1C	11%	-35%	4.1µM*	9%	-9%
Nc1c(S(=O)(=O)c2cccs2)c2nc3ccccc3nc2n1CC1CCCO1 (stereo unspecified)	x	u	15%	x	8%
CCCN(C(=O)CCc1nc(-c2ccc(C)cc2)no1)c1ccc(OCC)cc1	-11%	x	x	-9%	x
CCc1cc(=O)oc2c(C)c(OCC(=O)N3CCCc4ccccc43)ccc12	-9%	12µM*	x	-19%	-7%
Cc1cc2cc(CN(Cc3ccc4c(c3)OCO4)C(=O)c3cnccn3)c3nnnn3c2cc1C	x	-5%	x	x	-10%
CCc1cc2c(COC(=O)c3cccc(NS(C)(=O)=O)c3)cc(=O)oc2cc1O	-9%	u	5.2µM*	-18%	-2%
CCCN(CCC)Cc1c(C(=O)N/N=C/c2ccncc2)nnn1-c1nonc1N	x	7%	5%	x	21%
O=C(COc1ccccc1)Nc1nnc(SCc2cc(=O)n3cc(Cl)ccc3n2)s1	-5%	x	x	-11%	x
CCOC(=O)c1ccc(NC(=O)COc2ccccc2OC)cc1	x	u	23%	0%	-1%
COc1ccc(NCc2nnc3n2CCCCC3)c(OC)c1	1%	x	x	1%	x
Cc1[nH]c2ccccc2c1C=NNC(=O)c1cc(-c2cccnc2)nc2ccccc12	x	x	x	x	55%
COc1ccc(OC)c(NC(=O)c2ccccc2NC(=O)c2ccco2)c1	-15%	3.3µM*	-6%	-8%	-17%
CC(=O)c1cccc(NC(=O)Nc2c(C)nn(C)c2C)c1	x	19%	-13%	x	-1%
Cc1cc(Br)ccc1NS(=O)(=O)c1c(C)[nH]c(=O)[nH]c1=O	-17%	2%	5.2µM*	-8%	1%
COc1ccccc1/C=C/C(=C1/C(=O)N(c2ccccc2)N=C1C)c1ccc(C)cc1	i	16%	12µM*	-18%	0%
O=C(NC1CCN(c2ncccn2)CC1)c1ccccc1F	x	12%	-8%	x	0%
CCCCNC(=O)c1cc(-c2ccc(OC)c(OC)c2)on1	-3%	x	3.3µM*	9%	-2%
CCOCCCNC(=O)c1cc(-c2ccc(Br)s2)nc2ccccc12	-11%	x	10µM*	0%	20%
